Source: PubChem BioAssay AID1159580 (chemical genetic matrix, 2015)
Where “and” joins values, the source holds several entries; their conditions need not be identical. Identical values can stand only once. The whole screen tested about 5,500 compounds, of which about 2,000 (36%) were called active. Inconclusive results (about 18%) are left out. Rule as the data show it: active = normalized growth mostly below about 0.91 (no sharp cut-off); inconclusive = no clear call, values can overlap the other calls; inactive = mostly above about 0.92. The list shows a part of the results.

Assay: chemical genetic growth profiling, strain panel (AID 1159580);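 also: tested at 20 µM; growth read once vehicle control cultures reached saturation at 30 °C; 1 = growth at the plate median or of vehicle wells; lower values mean less growth of the strain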
Conditions: S. cerevisiae deletion strains, growth OD

Measured: normalized growth

COc1cc(OC)cc(N2C(=O)C=CC2=O)c1
active: locus YAL013W, strain DEP1, active compounds read low 0.0543 | locus YBR229C, strain ROT2, active compounds read low 0.0573 | locus YDL101C, strain DUN1, active compounds read low 0.0709 | locus YDL134C, strain PPH21, active compounds read low 0.0477 | locus YDR150W, strain NUM1, active compounds read low 0.05 | locus YEL061C, strain CIN8, active compounds read low 0.0533 | locus YGR052W, strain FMP48, active compounds read low 0.129 | locus YGR078C, strain PAC10, active compounds read low 0.802 | locus YHR030C, strain SLT2, active compounds read low 0.0734 and 0.115 | locus YHR079C, strain IRE1, active compounds read low 0.231 | locus YHR082C, strain KSP1, active compounds read low 0.112 | locus YHR087W, strain rtc3, active compounds read low 0.0623 | locus YJL095W, strain BCK1, active compounds read low 0.127 | locus YJR043C, strain POL32, active compounds read low 0.0486 | locus YJR066W, strain TOR1, active compounds read low 0.113 | locus YJR075W, strain HOC1, active compounds read low 0.0671 | locus YKL171W, strain NNK1, active compounds read low 0.0984 | locus YKL203C, strain TOR2, active compounds read low 0.107 | locus YLR039C, strain RIC1, active compounds read low 0.0602 | locus YLR058C, strain SHM2 (second series), active compounds read low 0.0529 | locus YLR085C, strain ARP6, active compounds read low 0.0621 | locus YLR113W, strain HOG1, active compounds read low 0.184 | locus YLR262C, strain YPT6, active compounds read low 0.0582 | locus YML094W, strain GIM5, active compounds read low 0.0622 | locus YMR219W, strain ESC1, active compounds read low 0.0491 | locus YMR263W, strain SAP30, active compounds read low 0.0514 | locus YNL153C, strain GIM3, active compounds read low 0.0557 | locus YNL183C, strain NPR1, active compounds read low 0.131 | locus YNL207W, strain RIO2, active compounds read low 0.0908 | locus YNL298W, strain CLA4 (second series), active compounds read low 0.0613 | locus YNL322C, strain KRE1, active compounds read low 0.0499 | locus YNR030W, strain Alg12, active compounds read low 0.0629 | locus YOR119C, strain RIO1, active compounds read low 0.121 | locus YOR231W, strain MKK1, active compounds read low 0.185 | locus YPL055C, strain LGE1, active compounds read low 0.07 | locus YPL241C, strain CIN2, active compounds read low 0.0792 | locus YPL256C, strain CLN2, active compounds read low 0.146 | locus YPR135W, strain CTF4, active compounds read low 0.18
